Screens as filed in PubChem.
In the library only some 12% were active in any assay of this set; here they are far more common.
PLK1 PBD block: PLK1 (human) polo-box domain binding inhibition. Potency, µM, without a hit: max response, negative = inhibition, usual class: inhibitors. AID 720504. P53350. hit rate 2.8% among 360,000. Plk1 PBD binding of FITC phosphopeptide, fluorescence polarization; also: potency is read from the fitted curve at half-maximal effect; series mostly up to about 57 µM; % is scaled to controls: 0 for no effect and ±100 for the full control effect; nearly all actives have a fitted effect of over 65% in size
G9a block: blocks human histone lysine methyltransferase G9a; Q96KQ7; G9a H3K9 monomethylation, AlphaScreen, 2 h; Potency, µM (top dose mostly 102 µM), inactives show top-dose activity, negative = inhibition, usual class: inhibitors; hit rate 8.8% among 350,000; AID 504332; also: potency is read from the fitted curve at half-maximal effect; % is scaled to controls: 0 for no effect and ±100 for the full control effect; nearly all actives have a fitted effect of over 75% in size
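Enzyme 20 nM + cpd, 15 min RT; add b-H3K9 pep 500 nM / SAM 20 uM; 2 h RT; anti-H3K9me1 Ab 0.5 ug/mL + SA donor / anti-rabbit acceptor beads 20 ug/mL each, 10 min; AlphaScreen read.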
JMJD2A Tudor inh: blocks the human JMJD2A Tudor domain | O75164 | AlphaScreen JMJD2A-Tudor / H3K4me3 peptide binding | Potency, µM (highest dose often 114 µM), without a hit: at the highest dose activity change, negative = inhibition, most hits filed as inhibitors | hit rate 4.4% among 390,000; also: potency is read from the fitted curve at half-maximal effect; % is scaled to controls: 0 for no effect and ±100 for the full control effect; nearly all actives have a fitted effect of over 50% in size
PI5P4K alpha inh: PI5P4K alpha (human) kinase inhibition; max response, %; PI5P4Kalpha enzyme, ADP-Glo luminescence, 60 min; stronger effect = lower value; AID 652105; P48426; hit rate 1.2% among 330,000; active = max response of -50% or lower; inconclusive = between -30% and -50%; inactive = -30% or higher; also: value at the top dose of about 77 µM; % is scaled to controls: 0 for no effect and ±100 for the full control effect
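Compounds were pin-transferred onto PI5P4Kalpha and substrate in HEPES pH 7.4 buffer with EGTA, CHAPS and 5% DMSO. ATP (5 microM final) started the reaction, which ran 60 minutes at room temperature before ADP-Glo detection.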
HP1b binding inh: blocks HP1-beta chromodomain binding to methylated histone tails; P83916; AlphaScreen HP1-beta / biotin-H3K9me3 peptide binding; Potency, µM (doses to about 114 µM), inactives show at the top dose activity change, negative = inhibition, hits mostly inhibitors; hit rate 0.56% among 390,000; AID 540317; also: potency is read from the fitted curve at half-maximal effect; nearly all actives have a fitted effect of over 70% in size
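HP1-beta protein (50 nM final) preincubated 30 min at room temperature with biotinylated H3(1-18)K9me3 peptide (50 nM) in PBS pH 7.4, 0.01% Tween-20, then compound added for 30 min. AlphaScreen streptavidin donor/nickel chelate acceptor beads (10 ug/mL final), 30 min dark, luminescence read.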
BAZ2B block: BAZ2B (human) inhibition; Potency, µM (series often up to 114 µM), for the others: top-dose activity change, negative = inhibition, most hits filed as inhibitors; AlphaScreen BAZ2B-H3K14Ac peptide displacement; hit rate 4.4% among 360,000; also: potency is read from the fitted curve at half-maximal effect; % is scaled to controls: 0 for no effect and ±100 for the full control effect; nearly all actives have a fitted effect of over 60% in size
Target sequence (Q9UIF8 whole entry, looked up): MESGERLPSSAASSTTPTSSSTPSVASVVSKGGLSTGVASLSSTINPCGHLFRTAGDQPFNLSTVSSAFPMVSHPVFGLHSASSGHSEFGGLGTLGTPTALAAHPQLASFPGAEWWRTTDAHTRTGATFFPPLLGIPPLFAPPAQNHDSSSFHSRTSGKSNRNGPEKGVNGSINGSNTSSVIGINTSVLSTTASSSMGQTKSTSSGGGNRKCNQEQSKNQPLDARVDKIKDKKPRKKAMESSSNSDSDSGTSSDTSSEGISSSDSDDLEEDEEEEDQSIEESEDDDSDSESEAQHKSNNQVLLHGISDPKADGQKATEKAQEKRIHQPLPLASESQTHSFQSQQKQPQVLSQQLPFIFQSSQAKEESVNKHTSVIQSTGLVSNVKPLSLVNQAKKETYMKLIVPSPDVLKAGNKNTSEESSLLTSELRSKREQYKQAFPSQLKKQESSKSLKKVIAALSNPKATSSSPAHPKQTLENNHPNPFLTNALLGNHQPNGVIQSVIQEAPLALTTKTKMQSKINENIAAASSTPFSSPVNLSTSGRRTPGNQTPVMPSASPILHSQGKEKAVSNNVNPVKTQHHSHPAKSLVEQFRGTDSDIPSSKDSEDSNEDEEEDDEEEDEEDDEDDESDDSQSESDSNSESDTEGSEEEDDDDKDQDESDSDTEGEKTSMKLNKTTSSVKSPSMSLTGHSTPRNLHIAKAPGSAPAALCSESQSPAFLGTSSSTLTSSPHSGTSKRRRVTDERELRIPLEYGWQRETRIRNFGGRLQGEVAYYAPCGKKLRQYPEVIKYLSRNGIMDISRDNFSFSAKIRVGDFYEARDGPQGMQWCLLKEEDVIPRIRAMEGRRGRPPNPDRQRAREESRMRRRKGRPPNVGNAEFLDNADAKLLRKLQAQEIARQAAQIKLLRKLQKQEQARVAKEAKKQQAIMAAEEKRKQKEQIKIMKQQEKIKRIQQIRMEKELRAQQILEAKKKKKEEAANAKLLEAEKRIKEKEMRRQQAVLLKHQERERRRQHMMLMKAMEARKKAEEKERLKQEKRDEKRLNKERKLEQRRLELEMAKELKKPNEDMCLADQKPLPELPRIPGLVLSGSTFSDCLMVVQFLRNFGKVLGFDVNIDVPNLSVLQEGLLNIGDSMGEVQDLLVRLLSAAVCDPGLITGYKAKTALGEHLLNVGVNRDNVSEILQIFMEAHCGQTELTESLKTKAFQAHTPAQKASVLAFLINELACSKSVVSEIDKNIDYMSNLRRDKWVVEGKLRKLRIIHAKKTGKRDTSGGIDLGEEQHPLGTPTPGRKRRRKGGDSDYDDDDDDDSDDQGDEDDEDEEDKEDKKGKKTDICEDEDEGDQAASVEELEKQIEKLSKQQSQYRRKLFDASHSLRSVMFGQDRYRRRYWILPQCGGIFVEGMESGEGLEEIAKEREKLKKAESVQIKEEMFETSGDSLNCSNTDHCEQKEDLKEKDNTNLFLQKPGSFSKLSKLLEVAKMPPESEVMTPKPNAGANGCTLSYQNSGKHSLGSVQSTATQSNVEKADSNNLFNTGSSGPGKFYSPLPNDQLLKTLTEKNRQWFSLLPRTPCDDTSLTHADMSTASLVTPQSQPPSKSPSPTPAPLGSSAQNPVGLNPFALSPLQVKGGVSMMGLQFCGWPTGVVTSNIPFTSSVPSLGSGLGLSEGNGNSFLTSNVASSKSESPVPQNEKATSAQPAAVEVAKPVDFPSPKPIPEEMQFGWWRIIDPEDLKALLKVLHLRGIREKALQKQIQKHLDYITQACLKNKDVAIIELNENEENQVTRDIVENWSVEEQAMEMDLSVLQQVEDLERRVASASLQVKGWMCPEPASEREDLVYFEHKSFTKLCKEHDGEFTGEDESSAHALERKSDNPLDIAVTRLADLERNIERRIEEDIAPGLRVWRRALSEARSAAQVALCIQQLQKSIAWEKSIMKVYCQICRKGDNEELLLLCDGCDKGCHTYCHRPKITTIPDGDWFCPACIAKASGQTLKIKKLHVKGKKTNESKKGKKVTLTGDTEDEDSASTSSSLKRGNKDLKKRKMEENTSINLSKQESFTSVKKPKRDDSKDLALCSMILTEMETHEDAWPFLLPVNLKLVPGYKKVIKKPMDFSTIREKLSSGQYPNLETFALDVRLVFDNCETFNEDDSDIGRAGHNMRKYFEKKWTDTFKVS
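AlphaScreen displacement of biotin-H3(5-23)K14Ac peptide (50 nM final) from BAZ2B (50 nM final) in PBS pH 7.4, 0.01% Tween-20; complex preformed 30 min RT, then compounds (top 110 uM) 30 min RT, beads 20 min dark.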
Active calls of the source: *; ? = inconclusive; / = not tested or not shown; [ ] = another dose, or the depositor's remark. Unless noted, calls follow the shape of the dose curve; as a rule, active = well fitted curve in the direction sought with a large enough effect; inconclusive = small, poorly fitted or top-dose-only effect, or another doubt; inactive = no such curve, though single readings can be large; an effect the other way counts as inactive or inconclusive.

SMILES | PLK1 PBD block | G9a block | JMJD2A Tudor inh | PI5P4K alpha inh | HP1b binding inh | BAZ2B block
Cc1ccc(C)n1-c1ccc(C(=O)O)cc1 | / | 8.9µM* | / | / | / | 13µM*
Cc1ccc(SCC(=O)Nc2oc(C)c3c(C)n[nH]c(=O)c23)cc1C | -18% | 1%[12.7 µM] | -20% | -6 | 40% | 1%
CCOC(=O)c1c(C)[nH]c(C(=O)OCCOc2ccccc2C)c1C | -4% | -2%[59 µM] | -15% | 25 | 20% | -8%
COc1ccc(NC(=O)CC2C(=O)N(c3ccc(OC)cc3)C(=O)N2C(C)C)cc1 (stereo unspecified) | 0% | 56µM* | -18% | / | 31% | ?
O=C1/C(=C\c2cccc([N+](=O)[O-])c2O)SC(=S)N1Cc1ccccc1 | 17µM* | 2µM* | 8.9µM* | -90* | ? | 2µM*
Cc1ccc(C2C=C(c3ccccc3)Nc3ncnn32)cc1 (stereo unspecified) | 30µM* | / | ? | -16 | 15% | /
CC1(C)Cc2c(sc3[nH]c(=S)[nH]c(=O)c23)CO1 | -23% | / | 89µM* | -23 | -15% | -4%
Cc1ccc(C2=NOC(=O)/C2=C\C=C\c2ccccc2)cc1 | 1.7µM* | 2.8µM* | 50µM* | ? | -30% | 35µM*
CC(C)[C@H](NS(=O)(=O)c1ccc2c(c1)OCCO2)C(=O)OCC(=O)Nc1cc(Cl)ccc1Cl | 30µM* | -12%[59 µM] | ? | -8 | ? | -6%
COc1ccccc1CN(C)C(=O)COC(=O)c1c(C)noc1C | -4% | / | -10% | -3 | 12%[57 µM] | /
C=CCn1cccc(C(=O)Nc2ccc(OC)cc2OC)c1=O | 27µM* | 19% | ? | -22 | -11% | 0%
COc1ccc(-c2csc(NC(=O)CN3C(=O)C4CCCCC4C3=O)n2)cc1OC (stereo unspecified) | 3% | -11% | -35% | 2 | -9% | ?
CCS(=O)(=O)n1nc(-c2ccco2)nc1SC | 9.5µM* | ? | 28µM* | ? | ? | 21%
CCOc1ccc(NC(=O)c2c(NCc3cc(OC)c(OC)cc3OC)sc3c2CCCC3)cc1 | / | 13µM* | 25µM* | / | ? | 25µM*
Cc1ccccc1NC(=O)C(Cl)=C(Cl)Cl | -10% | 25%[59 µM] | 1% | 1 | 38% | 2%
COc1ccc(Cl)cc1NC(=O)CN1C(=O)C(=O)N(C2CCCC2)C1=O | -6% | / | / | -4 | / | /
C/C(=N\Nc1ccc(F)cc1F)c1ccc(N2CCOCC2)cc1 | -20% | 7.9µM* | ? | 0 | -10% | -37%
N=c1c2c(-c3ccccc3)c(-c3ccccc3)n(Cc3ccco3)c2ncn1Cc1ccccc1 | -1% | -9%[12.7 µM] | -18% | -6 | 14% | 45µM*
COc1ccc(OC)c(NC(=O)COc2ccc(S(=O)(=O)N3CCCC3)cc2)c1 | -11% | 40µM* | -17% | -24 | 15% | -16%
Cc1c(C(=O)NCCN2CCOCC2)oc2ccc(Br)cc12 | -1% | 18%[0.501 µM] | -10% | 11 | ? | 50µM*
COC(=O)[C@]12CCCCC=C1N(CCc1ccc(OC)c(OC)c1)C(=O)[C@H](CC(=O)N1CCOCC1)C2 | -13% | / | / | -5 | / | /
Cc1ccc(-n2ncc3c(NC4CCCCC4)ncnc32)cc1Cl | / | 4%[59 µM] | -6% | / | 24% | 4%
CC1CCN(CCC(=O)Nc2ccc3c(c2)OCCO3)CC1 | / | -47% | / | / | / | 56µM*
CCOCCCn1c(SCC(=O)Nc2oc(C)c3c(C)n[nH]c(=O)c23)nnc1-c1ccncc1 | -5% | 35µM* | -20% | 5 | 11% | 3%
COc1ccc(/C=C2\C(=O)OCc3cc(OC)c(OC)cc32)cc1OC | -12% | -10% | ? | 12 | 24% | -37%
SMILES | PLK1 PBD block | G9a block | JMJD2A Tudor inh | PI5P4K alpha inh | HP1b binding inh | BAZ2B block
CC1CCN(c2cc(C#N)c(C#N)cc2[N+](=O)[O-])CC1 | -4% | -3%[59 µM] | -2% | 1 | 32% | 2%
CCn1c(=O)n(CC)c2cc(N3CCCCC3)c(NC(=O)Nc3cc(C)cc(C)c3)cc21 | / | ? | ? | / | 4% | ?
CC(O)CN(CC(C)O)c1ccc2c(c1)Cc1cc([N+](=O)[O-])ccc1-2 (stereo unspecified) | 28% | / | -1% | 7 | 27% | /
Cn1c(=O)c2c(-c3ccc(Cl)cc3)ccnc2n(C)c1=O | / | 14%[59 µM] | -18% | / | 29% | -10%
CCc1ccc(S(=O)(=O)c2cn(Cc3ccccc3)c3cc(F)c(F)cc3c2=O)cc1 | / | ? | -10% | / | 28% | -8%
COc1ccc(N2CC(NC(=O)C(c3ccccc3)c3ccccc3)CC2=O)cc1OC (stereo unspecified) | / | ? | 1% | / | 41% | -5%
COc1cc(CN2CCN(Cc3c[nH]c4ccccc34)CC2CCO)cc(OC)c1 (stereo unspecified) | -18% | / | -25% | -4 | 6% | -14%
O=C(c1ccc(-c2cccc(Cl)c2Cl)o1)N1CCOCC1 | -14% | 40µM* | -12% | -9 | 11% | -29%
O=C(c1ccc(S(=O)(=O)N2CCC(c3nc4ccccc4[nH]3)CC2)cc1)N1CCOCC1 | -6% | 7.9µM* | 28µM* | / | -12% | ?
Nc1ccccc1Sc1ccc(C(=O)c2ccccc2C(=O)O)cc1[N+](=O)[O-] | ? | 20µM* | ? | -66* | 1% | -35%
Cc1cccc(NC(=O)CSc2nc3ccccc3nc2N2CCCCC2)c1C | / | 31%[59 µM] | 6% | / | 55% | 7%
Cc1ccc(Cl)cc1Nc1nc(-c2sc(NC(=O)c3ccco3)nc2C)cs1 | -17% | ? | ? | -19 | 23% | ?
O=C(O)C1CC(=O)N(Cc2ccc(F)cc2)C1 (stereo unspecified) | 27µM* | -30%[12.7 µM] | -25%[11.4 µM] | 5 | 15% | 4%
O=C(c1cc(C(F)(F)F)cc(C(F)(F)F)c1)N1CCC[C@@]2(CCN(Cc3nccs3)C2)C1 | / | -1%[12.7 µM] | / | / | / | /
Cc1ccc(C)c(N2CCN(C(=O)Cn3cnc4sc(C)c(S(=O)(=O)N5CCN(c6ncccn6)CC5)c4c3=O)CC2)c1 | / | -4%[59 µM] | -13% | / | 28% | -1%
O=C(CSc1nnc(-c2ccc(Cl)cc2)o1)N1CCc2ccccc21 | / | 1%[59 µM] | -5% | / | 2% | -4%
COc1ccccc1CNc1nc2ccc(C)cc2n2nnnc12 | / | -8%[59 µM] | -9% | / | 31% | -5%
CC(=O)OCC1=C(C(=O)O)N2C(=O)C(NC(=O)c3ccc(F)cc3)C2SC1 (stereo unspecified) | -11% | -44% | -24% | 0 | 14% | ?
CC(C)C[C@@H](CNCC(=O)[C@H](Cc1c[nH]c2ccccc12)NC(=O)c1[nH]cnc1C(=O)N[C@H](CN)CC(C)C)NC(=O)c1nc[nH]c1C(=O)N[C@@H](CC(=O)O)C(=O)O | -8% | / | 40µM* | ? | ? | /
O=c1c(-c2ccccc2)nc2cnc(N3CCNCC3)nc2n1Cc1cccs1 | / | -40%[12.7 µM] | / | / | / | /
CCc1cccc(CC)c1NC(=S)NCCc1c(C)[nH]c2ccccc12 | -6% | 45µM* | 45µM* | 9 | -16% | 32µM*
